ATXN viability: reduces viability in counter-screen for ATXN expression inhibitors; 400,000 tested, 0.49% active; Potency, µM (doses to about 56.7 µM), most hits filed as cytotoxic; S2 cells (HEK-293 line with an ATXN2-luciferase reporter) viability, CellTiter-Fluor protease fluorescence, 24 h; AID 651635; further: nearly all actives have a fitted effect of over 40% in size
TGFb inhibitor: TGF-b pathway inhibition. AID 588855. HepG2 CAGA-GFP TGF-b/SMAD3 reporter, GFP fluorescence, 18 h; TGF-beta stimulated, 500 pg/mL final. Potency, µM (titrated, usually from 46.1 µM), actives largely listed as inhibitors. 410,000 tested, 1.2% active; further: nearly all actives have a fitted effect of over 65% in size
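Using HEPG2 CAGA-GFP reporter cells at 1000 cells/well, we pinned test compounds, stimulated with recombinant TGF-beta (500 pg/mL final) and measured total well GFP after 18 h.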
ATXN2 expr inh: reduces ATXN2 reporter expression in HEK-293 cells; AID 1745845; HEK-293 ATXN2-luciferase reporter, luminescence, 24 h; 360,000 tested, 0.72% active; Potency, µM (titrated, usually from 57 µM), hits mostly inhibitors; further: nearly all actives have a fitted effect of over 55% in size
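ATXN2-luciferase reporter cells (luciferase flanked by upstream and downstream ATXN2 gene portions) were treated 24 h at 37 °C with compounds at up to 57 uM. SteadyGlo luminescence gave expression; GF-AFC fluorescence gave viability.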
GLP-1R agonist: GLP-1 receptor (human) agonism | HEK293 GLP-1R CRE-luciferase, luminescence, 4-6 h; cells express a hypersensitive GLP-1R form | Potency, µM (doses to about 45.6 µM), hits mostly activators | 380,000 tested, 0.007% active | AID 624172
Target sequence (P43220 whole entry, looked up): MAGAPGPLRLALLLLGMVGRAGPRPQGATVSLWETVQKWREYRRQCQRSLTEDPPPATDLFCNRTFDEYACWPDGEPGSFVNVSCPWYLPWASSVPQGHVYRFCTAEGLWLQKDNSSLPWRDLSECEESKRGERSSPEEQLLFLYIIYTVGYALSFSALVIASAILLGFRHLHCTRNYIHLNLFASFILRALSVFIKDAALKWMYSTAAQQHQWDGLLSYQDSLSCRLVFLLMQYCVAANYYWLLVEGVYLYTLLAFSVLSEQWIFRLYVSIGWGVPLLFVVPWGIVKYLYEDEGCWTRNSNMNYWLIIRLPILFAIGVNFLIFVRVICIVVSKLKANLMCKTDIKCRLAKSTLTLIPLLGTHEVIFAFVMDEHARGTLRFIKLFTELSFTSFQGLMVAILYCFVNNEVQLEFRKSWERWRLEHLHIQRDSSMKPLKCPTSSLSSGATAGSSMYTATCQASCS
GLP1R inv ag: acts as inverse agonist at human GLP-1 receptor. P43220. HEK293 GLP-1R CRE-luciferase, luminescence, 24 h; GLP-1R form is constitutively active. Potency, µM (doses to about 38.3 µM), usual class: inhibitors. 410,000 tested, 1.6% active; further: nearly all actives have a fitted effect of over 55% in size
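Seeding at 200 cells/uL, 12 h culture, 24 hr compound treatment, then luciferase reagent and a luminescence read; cells are HEK293 stably expressing a constitutively active GLP-1R plus cAMP-responsive luciferase.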
HepG2 tox-1: counter-screen for TGF-b inhibitors: cytotoxicity in HepG2 cells. Potency, µM (highest dose often 46.1 µM), usual class: cytotoxic. AID 588856. HepG2 CAGA-GFP viability, ATP luminescence, 18 h. 410,000 tested, 0.76% active
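CellTiter-Glo luminescence gave cytotoxicity after 18 hours at 37 degrees C. The cells were HepG2 CAGA-GFP in 1% FBS DMEM, stimulated with 500 pg/mL TGF-beta after compound addition. %Activity was normalised to no-cell wells (complete cell-killing) and DMSO (no toxicity), and curves were fitted and classified.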
TGFb CAGA inh: confirmation of TGF-b signaling inhibitors in HepG2 reporter cells; shares compounds with TGFb inhibitor; HepG2 CAGA-GFP TGF-b reporter, GFP fluorescence, 18 h; cells stimulated with TGF-beta, 500 pg/mL; Potency, µM (top dose mostly 46.1 µM), hits mostly inhibitors; 1,600 tested, 63% active; AID 720534; further: nearly all actives have a fitted effect of over 65% in size
HepG2 tox-2: counter-screen for TGF-b inhibitors: cytotoxicity in HepG2 cells. shares compounds with TGFb inhibitor. HepG2 CAGA-GFP viability, ATP luminescence, 18 h; cells stimulated with TGF-beta, 500 pg/mL. 1,600 tested, 27% active. Potency, µM (top dose mostly 46.1 µM), hits mostly inhibitors; further: nearly all actives have a fitted effect of over 70% in size
CCL64 TGFb inh: orthogonal confirmation of TGF-b inhibitors in CCL64 cells. shares compounds with TGFb inhibitor. CCL64 CAGA-GFP reporter, TGF-b stimulated, GFP fluorescence, 18 h. Potency, µM (series often up to 46.1 µM), hits mostly inhibitors. 1,600 tested, 41% active. AID 720536; further: nearly all actives have a fitted effect of over 65% in size
TGFb COP inh: blocks TGF-b signaling in HepG2 COP reporter | AID 720537 | Potency, µM (titrated, usually from 46.1 µM), actives largely listed as inhibitors | shares compounds with TGFb inhibitor | 1,600 tested, 3% active | HepG2 COP-GFP TGF-b reporter, GFP fluorescence, 18 h; cells stimulated by added recombinant TGF-beta; further: nearly all actives have a fitted effect of over 70% in size
Numbers stand for hits; - = inactive; ? = inconclusive; . = no result shown; [ ] = another dose, or the depositor's remark. The list is not random: actives were taken first. Their share in the collection is about 3.7%. The call rests on the fitted dose curve; in most records, active means well fitted curve in the direction sought with a large enough effect; inconclusive means small, poorly fitted or top-dose-only effect, or another doubt; inactive means no such curve, though single readings can be large; an effect the other way counts as inactive or inconclusive.

SMILES	ATXN viability	TGFb inhibitor	ATXN2 expr inh	GLP-1R agonist	GLP1R inv ag	HepG2 tox-1	TGFb CAGA inh	HepG2 tox-2	CCL64 TGFb inh	TGFb COP inh
CCC(=O)N1CCCc2cc(S(=O)(=O)N3CCC(C(=O)Nc4ccc(C#N)cc4)CC3)ccc21	-	-	-	.	-	-	.	.	.	.
O=C(c1ccccc1F)N1CCN(Cc2ccc3c(c2)OCO3)CC1	-	-	-	-	-	-	.	.	.	.
COc1ccc(COc2cc(-c3cccc(OC)c3)nc3ccc(NC(C)=O)cc23)cc1	-	-	-	-	-	-	.	.	.	.
CCOC(=O)CN(Cc1ccccc1)C(C(=O)NC1CCCCC1)c1ccccc1 (stereo not drawn)	?	?	?	.	-	-	.	.	.	.
O=C(CSC1=NCCS1)Nc1ccnc2ccccc12	-	?	-	-	-	-	10µM	-	-	-
S=C(Nc1ccc(Br)cc1)NC1CCCCC1	-	10µM	-	-	?	-	?	?	?	-
O=S(=O)(c1ccccc1)N1CCN(c2nc(-c3ccc(F)cc3)nc3cc(Cl)ccc23)CC1	.	-	.	.	.	-	.	.	.	.
COc1ccc(-c2nc3c4ccccc4ccn3c2Cc2ccc(C)cc2)cc1OC	?	13µM	-	-	?	-	26µM	-	18µM	-
CCCc1cc(=O)n2[nH]cc(-c3ccc(Cl)cc3)c2n1	?	5µM	10µM	-	?	11µM	26µM	?	12µM	-
OC(COc1cccc2ccccc12)CN1CCN(c2cccc(Cl)c2)CC1 (stereo not drawn)	?	-	.	-	?	-	.	.	.	.
Cn1nc(C(C)(C)C)cc1C(=O)NNC(=O)c1ccccc1Cl	-	-	-	-	-	-	.	.	.	.
OCCCNc1cc(-c2ccnc(Nc3cccc(Cl)c3)n2)ccn1	?	0.28µM	0.16µM	-	?	-	0.058µM	0.23µM	0.18µM	-
COc1ccc(/C=C/C(=O)c2cc(F)ccc2OC(=O)c2ccc(OC)c(OC)c2)cc1OC	-	-	.	-	?	-	.	.	.	.
Cc1ccc(C(=O)N(CCCN)[C@@H](c2nc3cc(Cl)ccc3c(=O)n2Cc2ccccc2)C(C)C)cc1	.	.	-	.	.	.	.	.	.	.
O=C(NCCS(=O)(=O)N1CCN(c2ccc(F)cc2)CC1)C1CC(=O)N(c2ccc(F)cc2)C1 (stereo not drawn)	.	-	.	.	-	-	.	.	.	.
Cn1c(NCC2CCCCC2)nc2cc(-c3ccsc3)sc2c1=O	-	?	-	-	-	-	23µM	?	?	-
CS/C(=N\S(=O)(=O)c1cccs1)Nc1ccc(F)c(Cl)c1	-	8.9µM	-	-	-	-	?	-	-	-
COC(=O)C1CCCCN1Cc1nc(N(C)C)c2ccccc2n1 (stereo not drawn)	-	.	.	.	.	.	.	.	.	.
Nc1c(NC/C=C\COc2cc(CN3CCCCC3)ccn2)c(=O)c1=O	?	.	-	-	.	.	.	.	.	.
CC(=O)Nc1ccc(C2C(=O)c3ccccc3C2=O)cc1	-	-	-	-	-	-	.	.	.	.
CC(=O)N(Cc1ccc(F)cc1)C1=C(NCc2ccccc2)C(=O)c2ccccc2C1=O	22µM	6.3µM	11µM	-	10µM	3.2µM	7.3µM	3.7µM	3.7µM	?
CN(C)c1nc(N/N=C/c2ccccc2O)nc(Nc2ccc(F)cc2)n1	-	13µM	?	-	?	-	15µM	?	?	-
Nc1ccccc1C(=O)NC(=O)Nc1ccc(Oc2ncc(Br)cn2)c(Cl)c1	?	?	-	-	-	-	?	-	5.8µM	-
O=C(NC1CCCCCCC1)c1cccc(Cl)c1	-	-	-	-	?	-	.	.	.	.
O=C(c1ccc(Cl)cc1)c1cc([N+](=O)[O-])ccc1N1CCOCC1	-	11µM	-	-	?	-	7.3µM	-	?	-
SMILES	ATXN viability	TGFb inhibitor	ATXN2 expr inh	GLP-1R agonist	GLP1R inv ag	HepG2 tox-1	TGFb CAGA inh	HepG2 tox-2	CCL64 TGFb inh	TGFb COP inh
c1ccc2c(C(c3c[nH]c4ccccc34)c3c[nH]c4ccccc34)c[nH]c2c1	.	?	.	.	.	-	.	.	.	.
CCOc1ccc(-c2ccc(/C=C3/C(=N)N4C(C)=CSC4=NC3=O)o2)c([N+](=O)[O-])c1	?	-	-	-	-	-	.	.	.	.
Cc1cccc(N2CCN(C(=O)CCN3C(=S)NC(C)(C)CC3C)CC2)c1C (stereo not drawn)	?	-	-	-	-[0.307 µM]	-	.	.	.	.
COc1cccc2c1C(=O)c1c(O)c3c(c(O)c1C2=O)C[C@@](O)(C(=O)CO)C[C@@H]3OC1CC(N)C(O)C(C)O1 (stereo partly drawn)	11.9µM	5.62µM	?	-	4.47µM	-	2.59µM	1.3µM	3.26µM	-
CCNC(=O)[C@@H]1CCCN1C(=O)[C@H](CCCN=C(N)N)NC(=O)[C@H](CC(C)C)NC(=O)[C@@H](Cc1c[nH]c2ccccc12)NC(=O)[C@H](Cc1ccc(O)cc1)NC(=O)[C@H](CO)NC(=O)[C@H](Cc1c[nH]c2ccccc12)NC(=O)[C@H](Cc1cnc[nH]1)NC(=O)[C@@H]1CCC(=O)N1	.	.	.	-	.	.	.	.	.	.
Cc1ccc(Nc2nc(-c3cccnc3)nc3ccccc23)cc1	?	?	?	-	?	20µM	?	?	?	-
O=C(NC1=C(Nc2ccc(Cl)cc2)C(=O)c2ccccc2C1=O)c1ccccc1	?	8.9µM	-	-	?	28µM	15µM	21µM	?	-
O=C1CC(c2nc3ccccc3n2Cc2c(F)cccc2Cl)CN1c1cccc(C(F)(F)F)c1 (stereo not drawn)	-	-	-	.	-	-	.	.	.	.
Cc1ccccc1C(=O)Nc1ccc(C(=O)N2CCCC(N(C)C)c3ccccc32)cc1 (stereo not drawn)	?	.	-	.	.	.	.	.	.	.
COc1ccc(/C=C2\CCCCC2=O)cc1	-	-	-	-	-	-	.	.	.	.
O=C(NCCc1cccs1)C1CC(c2ccccc2F)=NO1 (stereo not drawn)	-	?	-	-	-	-	-	-	-	-
CN(CCO)C(=O)c1cn(C2CCCN(Cc3cccc4ccccc34)C2)nn1 (stereo not drawn)	-	.	.	.	.	.	.	.	.	.
COc1cccc(CN2C(=O)N(c3ccc(C)cc3)C(=O)C2CC(=O)Nc2cc(OC)cc(OC)c2)c1 (stereo not drawn)	.	-	.	.	?	-	.	.	.	.
N#Cc1ccc(CSc2nnc(-c3ccccn3)n2-c2ccccc2)cc1	-	-	-	-	-	-	.	.	.	.
